# Screening data deposited in PubChem by National Center for Advancing Translational Sciences (NCATS).
# rTrxR1 inhibitor = qHTS Assay for Inhibitors of Mammalian Selenoprotein Thioredoxin Reductase 1 (TrxR1): qHTS | Thioredoxin reductase 1, cytoplasmic (Rattus norvegicus), O89049 | recombinant rTrxR1, NADPH fluorescence consumption, selenite substrate | Potency, µM (doses to about 114 µM), inactives show top-dose activity change, negative = inhibition, usual class: inhibitors | actives 1% (n = 390,000); also: potency is read from the fitted curve at half-maximal effect; nearly all actives have a fitted effect of over 65% in size
#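 Rat TrxR1 (90 nM in the dispensed reagent) was pre-reduced with 400 uM NADPH for 5 min at room temperature, then incubated with compound for 15 min. After 400 uM selenite was added, NADPH fluorescence (Ex 340/Em 450 nm) was followed for 8 min.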
# PI4K2A block = qHTS for small molecular inhibitors of PI4K2A; Phosphatidylinositol 4-kinase type 2-alpha (Homo sapiens), Q9BTU6; purified PI4K2A, ADP-Glo luminescence, 1 h; stronger effect = lower value; activity change, negative = inhibition, % at 76.9 µM; actives 0.13% (n = 420,000); AID 1346378, 2018; in the data active = activity change below about -50%; inconclusive = mostly about -30% to -49%;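 also: -100% = wells without enzyme as full effect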
#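 ADP-Glo luminescence measured ADP generated by PI4K2A enzyme (4 ug/mL before mixing) with 1.2 mM PI substrate (pre-mix) and 300 microM ATP (pre-mix). Tris pH7.5 buffer with MgCl2, Triton X-100; 1 h reaction at ambient temperature.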
# GALK inhibitor = qHTS Assay for Inhibitors of Human Galactokinase (GALK). actives 0.007% (n = 270,000). Purified GALK, Kinase-Glo residual ATP luminescence. P51570. Potency, µM (highest dose often 57.5 µM), for inactives: top-dose activity change, negative = inhibition, hits mostly inhibitors; also: potency is read from the fitted curve at half-maximal effect
# Target sequence (P51570 whole entry, looked up): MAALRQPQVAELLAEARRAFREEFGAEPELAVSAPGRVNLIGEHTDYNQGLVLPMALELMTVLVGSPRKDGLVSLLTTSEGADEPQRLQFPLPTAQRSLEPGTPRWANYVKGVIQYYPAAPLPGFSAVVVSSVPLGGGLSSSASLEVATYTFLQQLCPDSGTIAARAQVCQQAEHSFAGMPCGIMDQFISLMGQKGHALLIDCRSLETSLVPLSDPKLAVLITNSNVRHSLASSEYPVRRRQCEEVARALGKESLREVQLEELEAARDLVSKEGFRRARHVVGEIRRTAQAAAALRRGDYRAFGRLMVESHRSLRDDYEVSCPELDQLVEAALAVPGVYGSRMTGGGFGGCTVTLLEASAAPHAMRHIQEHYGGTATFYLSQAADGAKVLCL
#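 Kinase-Glo Plus luminescence measured ATP left after a 1 h room-temperature reaction. The reaction used 5 nM GALK, 100 uM galactose and 35 uM ATP at pH 8.0 (20 mM HEPES, 5 mM MgCl2, 60 mM NaCl, 1 mM DTT, 0.01% BSA).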
# TrxR1 substrate = qHTS Assay for Substrates of Mammalian Selenoprotein Thioredoxin Reductase 1 (TrxR1): qHTS | Thioredoxin reductase 1, cytoplasmic (Rattus norvegicus), O89049 | purified TrxR1 substrate turnover, NADPH consumption readout | Potency, µM (titrated, usually from 114 µM), for inactives: at the top dose activity change, negative = substrate turnover | actives 0.01% (n = 390,000) | AID 588456, 2011; also: potency is read from the fitted curve at half-maximal effect; nearly all actives have a fitted effect of over 50% in size
#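 Rat TrxR1, dispensed at 90 nM, was prereduced with 400 uM NADPH (final) for 5 min at ~22 deg C, then incubated with compound 15 min before 400 uM selenite. A first-read NADPH fluorescence drop versus no-compound background flagged substrates.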
# * marks the source's active call; other numbers are inactive results; ? = inconclusive; / = no result given; [ ] = another dose, or the depositor's remark. Rows were chosen to be rich in hits. Some 1.1% of all compounds tested hit in one or more screens of this group. Unless noted, calls follow the shape of the dose curve; as a rule, active = well fitted curve in the direction sought with a large enough effect; inconclusive = small, poorly fitted or top-dose-only effect, or another doubt; inactive = no such curve, though single readings can be large; an effect the other way counts as inactive or inconclusive. Unless noted, % is scaled to controls: 0 for no effect and ±100 for the full control effect.
SMILES,rTrxR1 inhibitor,PI4K2A block,GALK inhibitor,TrxR1 substrate
Cc1snc(S(=O)(=O)/C(C#N)=N/Nc2cccc(C(F)(F)F)c2)c1C#N,-24%[57.1 µM],1,28µM*,-2%[57.1 µM]
CCOC(=O)CSc1cc(C)c(C#N)c2nc3ccccc3n12,1.1µM*,-3,1%,9%[57.1 µM]
Cc1ccc(C2=NOC(C)(c3nnc(-c4ccncc4)o3)C2)cc1 (stereo not given),-3%,-1,/,-5%
C=CCN1CCN(C(c2ccccc2)c2nnnn2CCC(C)C)CC1 (stereo not given),28µM*,-5,-1%,6%[57.1 µM]
CC(c1c[nH]c2ccccc12)c1cn(C)c2ccccc12 (stereo not given),/,1,/,/
CN1C(=O)/C(=C\C(=O)c2cccs2)c2ccccc21,-23%[57.1 µM],7,0%,0%[57.1 µM]
N#Cc1c(-c2ccccc2)cc(-c2ccc3c(c2)OCO3)[nH]c1=O,24%,0,/,56%
Cc1nc(-c2ccc(C(=O)N3CCCC3)cc2)cs1,22%[57.1 µM],-56*,20%,6%[57.1 µM]
COc1cc(NCCC(=O)c2cccs2)c(OC)cc1Cl,18µM*,0,1%,8%[57.1 µM]
COc1ccc(CC(=O)n2[nH]c(=O)ccc2=O)cc1OC,3.5µM*,-1,-1%,11%[57.1 µM]
O=C(/C=C/c1ccccc1O)c1ccco1,-47%,-5,-5%,8%[57.1 µM]
O=C(O)Cn1cnnn1,/,1,/,/
CCOc1ccc(CNc2cc(C)nc3nc(-c4cccc(C)c4)nn23)cc1OC,-8%[57.1 µM],6,/,2%[57.1 µM]
O=C1CC(N2CCC(c3nc4ccccc4o3)CC2)C(=O)N1c1ccc(Cl)c(C(F)(F)F)c1 (stereo not given),18µM*,-1,0%,1%
O=C(CS(=O)(=O)c1ccccc1)c1cc2ccccc2oc1=O,16µM*,?,-14%,-8%
CCC[n+]1c(/C=C/c2c(OC)cc(OC)cc2OC)ccc2ccccc21,27%,/,/,-8%
Cc1ccc(-c2nnnn2-c2ccc(C)cc2)cc1,15%[57.1 µM],4,0%,8%[57.1 µM]
COCCn1c(C)cc(C2=NNC(=Nc3ccc(OC)cc3)SC2)c1C,11%,-1,-2%,10%[57.1 µM]
CCCc1cc(=O)oc2c(CN(CC)CC)c(O)c(Cl)cc12,18µM*,5,-1%,953%
O=C(c1ccco1)N1CCN(C(=O)c2sccc2-c2ccccc2)CC1,16µM*,3,-5%,5%[57.1 µM]
CCCCC1=CC2=C(c3ccco3)C(=O)C(C)(OC(=O)c3ccc(OC)cc3)C(=O)C2=CN1CC(C)C (stereo not given),45µM*,-13,-1%,4%
O=C(Cc1ccc(S(=O)(=O)N2CCOCC2)s1)Nc1cc(C(F)(F)F)ccc1N1CCCC1,-6%[57.1 µM],2,/,-6%[57.1 µM]
O=[N+]([O-])c1cc(Cl)cc(/C=N/NC(=S)Nc2ccc(S(=O)(=O)N3CCOCC3)cc2)c1O,79µM*,17,-6%,-7%
O=C1CCCC2=C1C1(CCCCC1)N=C(Nc1nc3ccccc3o1)N2,16%,3,22µM*,6%
CCOc1ccc2c(c1)nc(SCC(=O)c1ccc(Br)s1)n2C,25µM*,0,-3%,-6%
SMILES,rTrxR1 inhibitor,PI4K2A block,GALK inhibitor,TrxR1 substrate
COc1ccc(S(=O)(=O)N2CCN(C(=O)/C=C/c3ccco3)CC2)cc1,13µM*,-22,/,-2%
N#C/C(=C/c1ccc(N2CCOCC2)o1)c1ccc(Cl)cc1,3.2µM*,-9,2%,-2%
O=C(Oc1ccc2c(=O)c(Oc3ccc4ccccc4c3)coc2c1)c1cccnc1,-12%,3,0%,5%
CS(=O)(=O)n1nc(OC(=O)c2cc(Br)ccc2Cl)cc1N,6.3µM*,5,8%,0%
O=C(NC1CCCCC1)C(c1cccnc1)N(C(=O)CCl)c1ccccc1Cl (stereo not given),3%[57.1 µM],1,1%,-19%[57.1 µM]
COC(=O)[C@]12C[C@H](CC(=O)N3CCCC3)C(=O)N(Cc3ccco3)C1=C[C@H](C1CCCC1)O[C@@H]2C,/,7,/,/
COc1ccc2oc(C(=O)OC(C)C(=O)N3C(C)CCCC3C)c(C)c2c1 (stereo not given),16%[57.1 µM],-3,/,54%[57.1 µM]
Cc1ccc(Cn2ccn(Cc3ccc(C)cc3)c(=O)c2=O)cc1,41%[11.4 µM],6,/,0%
Cc1nc(-c2ccc(C(=O)Nc3ccccc3F)cc2)cs1,5%[57.1 µM],-60*,14%,6%[57.1 µM]
Cc1cccc(CS(=O)(=O)c2nnc([C@H](Cc3ccccc3)NC(=O)OC(C)(C)C)o2)c1,0.4µM*,61,2%,-1%
COC(=O)c1ccc(C2Nc3ccc(/C(C)=N/NC(=O)C(OC)c4ccccc4)cc3C3C=CCC32)cc1 (stereo not given),22µM*,3,-2%,0%
N#Cc1ccccc1NC(=S)NC(=O)c1cccnc1,3.5µM*,18,4%,10%[57.1 µM]
O=C(NC(=S)Nc1ccc(Cl)c(C(=O)O)c1)c1ccc(OCc2ccccc2)cc1,-52%,-5,0%,-2%
Oc1cc2c(cc1O)[C@H]1c3ccc(O)c(O)c3OC[C@@]1(O)C2,10µM*,6,/,3%
O=C(O)c1cc2c(s1)-c1ccccc1CC2,-15%,2,-3%,545%
O=C1COc2ccc(C(=O)COC(=O)c3ccco3)cc2N1,4%,-1,-1%,-6%
CCN(CC)Cc1c(NC(=O)c2ccccc2)sc(C)c1C,7.1µM*,6,-1%,3%
COc1ccc(CCNC[C@@H](O)c2ccc(O)cc2)cc1OC,4%,/,/,/
CCOC(=O)C(=Cc1ccc(-n2cncn2)cc1)C(=O)OCC,22µM*,7,0%,5%
O=C(CCN1CCN(c2ccc([N+](=O)[O-])cc2)CC1)c1ccc(Cl)cc1,7.1µM*,15,/,-9%
N#CC(C#N)=NNc1ccc(S(=O)(=O)N2CCCCC2)cc1,32µM*,-6,-5%,-12%
CC(C)CCNC(=O)c1cc2c(=O)n3ccccc3nc2s1,45µM*,5,1%,106%
CS(=O)(=O)N1CCN(c2ccc([N+](=O)[O-])cc2F)CC1,4%[57.1 µM],-5,7%,-1%[57.1 µM]
COc1ccc(OC)c(NC(=O)CN2C(=O)COc3ccc(S(=O)(=O)NC4CCCC4)cc32)c1,8%[57.1 µM],7,/,-5%[57.1 µM]
NC1(C(=O)O)CCCCC1,5%[57.1 µM],-3,/,2%[57.1 µM]
CCCCOc1ccccc1NC(=O)CC1Sc2ccccc2NC1=O (stereo not given),13%,-6,/,7%
Cc1ccc(S(=O)(=O)NC(=O)NC2CCCCC2)cc1,/,0,/,/
COC(C(=O)C(O)C(C)O)C1Cc2cc3cc(OC4CC(OC5CC(O)C(O)C(C)O5)C(O)C(C)O4)c(C)c(O)c3c(O)c2C(=O)C1OC1CC(OC2CC(OC3CC(C)(O)C(O)C(C)O3)C(O)C(C)O2)C(O)C(C)O1 (stereo not given),-23%,/,/,-11%
Cc1ccc(C)c(N2CCN(C(=O)C3CCCN(S(=O)(=O)c4cccc5nsnc45)C3)CC2)c1 (stereo not given),14%,-3,/,-7%
CCN(CC)c1ccc2nc3ccccc3[n+](CC)c2c1,-26%,-55*,-1%,-11%
